Measured values taken from PubChem BioAssay (Tox21).
Several values for one entry are separate records, joined by “and”; a condition that tells them apart may be missing. Equal entries are not always repeated. Results filed as inconclusive are left out. Entries that show only a call come without a potency. Some compounds were tested as several samples or in several runs, with calls that do not always agree. Activity calls are given as the source filed them. Unless noted, the call rests on the fitted dose curve; in most records, active means well fitted curve in the direction sought with a large enough effect in the repeat runs; inconclusive means weak or mixed curves; inactive means no such curve, though single readings can be large; an effect the other way counts as inactive or inconclusive.

Assays:
[1] = qHTS assay to identify small molecule agonists of the vitamin D receptor (VDR) signaling pathway - cell viability counter screen (AID 743224); further: nearly all actives have a fitted effect of over 50% in size; further: potency means the concentration at half of the fitted maximal effect
How it was run: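 Cells: VDR-bla, 2,000/well, settled 4 h. Treatment: compounds in DMSO, 16 h, 37C/5% CO2. Readout: CellTiter-Glo luminescence after 30 min RT.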

[2] = qHTS assay to identify small molecule antagonists of the vitamin D receptor (VDR) signaling pathway - cell viability counter screen (AID 743225); further: nearly all actives have a fitted effect of over 50% in size; further: potency means the concentration at half of the fitted maximal effect
How it was run: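 Parallel cytotoxicity test: VDR-UAS-bla HEK 293T, 3 nM (final) 1-alpha,25-dihydroxyvitamin D3 with test compound, 16 h, 37C. Endpoint is CellTiter-Glo luminescence in the same wells.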

[3] = qHTS assay to identify small molecule agonists of the NFkB signaling pathway (AID 1159509; active means well fitted curve in the direction sought with a large enough effect in the signal ratio in the repeat runs, not every such curve was filed as active; the % refers to the signal ratio; further: series mostly up to about 61 µM)
How it was run: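 Pathway activation was measured in ME-180 cells stably expressing beta-lactamase under NF-kB response element control. Substrate cleavage was read as the 460/530 nm emission shift after 5 hr compound incubation.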

[4] = qHTS assay to identify small molecule agonists of the NFkB signaling pathway - cell viability counter screen (AID 1159515; calls by dose curve; further: series mostly up to about 61 µM; nearly all actives have a fitted effect of over 55% in size)
How it was run: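 Cells are seeded (2,000 NFkB-bla ME-180 per well), rested overnight, and dosed with DMSO-dissolved compounds for 5 hr at 37 C. Viability is then read by CellTiter-Glo luminescence after 30 min at room temperature.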

[5] = qHTS assay to identify small molecule agonists of the endoplasmic reticulum stress response signaling pathway (AID 1159516; active means well fitted activation curve with a large enough effect in the signal ratio in the repeat runs, not every such curve was filed as active; the % refers to the signal ratio)
How it was run: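 Cells are seeded at 1,500 per well and incubated overnight. Compounds in DMSO are added for 5 hr at 37 C, then beta-lactamase FRET substrate for 2 hr at room temperature, and fluorescence at 460 and 530 nm is measured.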

[6] = qHTS assay to identify small molecule agonists of the endoplasmic reticulum stress response signaling pathway - cell viability counter screen (AID 1159517; calls by dose curve;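 further: HeLa cells carrying an ER stress response element beta-lactamase reporter; series mostly up to about 61 µM; nearly all actives have a fitted effect of over 50% in size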)
How it was run: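 ESRE-bla HeLa cells (1,500/well) were plated overnight at 37 C and exposed to compounds for 5 hr. After the 2 hr beta-lactamase substrate read, CellTiter-Glo went into the same wells, and luminescence was read after 30 min at room temperature.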

[7] = qHTS assay to identify small molecule antagonists of the retinoid-related orphan receptor gamma (ROR-gamma) signaling pathway - cell viability counter screen (AID 1159520); further: nearly all actives have a fitted effect of over 50% in size; further: potency means the concentration at half of the fitted maximal effect
How it was run: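 Cytotoxicity was read from cellular ATP (CellTiter-Glo luminescence) after 16 hr at 37 C with 1 uM doxycycline induction. The inducer was added 2 hr after compound transfer to Tet-on ROR gamma CHO cells.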

[8] = molecular target: Nuclear receptor ROR-gamma (Homo sapiens) (UniProt P51449); test: qHTS assay to identify small molecule antagonists of the retinoid-related orphan receptor gamma (ROR-gamma) signaling pathway (AID 1159521; further: nearly all actives have a fitted effect of over 50% in size; further: potency means the concentration at half of the fitted maximal effect)
How it was run: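 Decreased RORE-driven luciferase luminescence indicates antagonism. Tet-on RORγ CHO cells received compound, then 1 uM final doxycycline 2 h later; signal read after 16 h incubation.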

[9] = qHTS assay to identify small molecule agonists of the AP-1 signaling pathway - cell viability counter screen (AID 1159525; calls by dose curve; further: nearly all actives have a fitted effect of over 55% in size)
How it was run: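 Intracellular ATP by Cell Titer Glo luminescence (30 min, RT) in the same ME-180 AP-1-bla wells after the 5 h compound exposure at 37 °C. Normalised to tetra n-octyl ammonium bromide and DMSO controls.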

[10] = qHTS assay to identify small molecule agonists of the AP-1 signaling pathway (AID 1159526; calls by dose curve)

Q: What does the source list for OC(CCl)CCl?
A: Potency [1]: inactive; Potency [2]: inactive; outcome [3]: inactive; Potency [4]: inactive; Potency [5]: inactive; Potency [6]: inactive; Potency [7]: inactive; Potency [8]: inactive; Potency [9]: inactive; outcome [10]: inactive

Q: What does the source list for CCCC(=O)O?
A: Potency [1]: inactive; Potency [2]: inactive; outcome [3]: inactive; Potency [4]: inactive; Potency [5]: inactive; Potency [6]: inactive; Potency [7]: inactive; Potency [8]: inactive; Potency [9]: inactive; outcome [10]: inactive

Q: Which results are given for O=P(O)(O)O?
A: Potency [1]: inactive; Potency [2]: inactive and 5.49 µM (active); outcome [3]: inactive; Potency [4]: inactive; Potency [5]: inactive; Potency [6]: inactive; Potency [7]: inactive; Potency [8]: inactive; Potency [9]: inactive; outcome [10]: inactive

Q: With O=C(/C=C/c1ccccc1)OCc1ccccc1 as the molecule, how does the Potency [1] read?
A: inactive

Q: And the Potency [2]?
A: inactive

Q: And the outcome [3]?
A: inactive

Q: What about the Potency [4] of the same molecule?
A: inactive

Q: And the Potency [5]?
A: inactive

Q: What about the Potency [6] of the same molecule?
A: inactive

Q: What about the Potency [7] of the same molecule?
A: inactive

Q: And the Potency [8]?
A: inactive

Q: What about the Potency [9] of the same molecule?
A: inactive

Q: And the outcome [10]?
A: inactive

Q: For Cn1cnc([N+](=O)[O-])c1Sc1ncnc2nc[nH]c12, which Potency [2] is on record?
A: inactive

Q: And the outcome [3]?
A: inactive

Q: What about the Potency [4] of the same molecule?
A: inactive

Q: And the Potency [5]?
A: inactive

Q: What about the Potency [6] of the same molecule?
A: inactive

Q: What about the Potency [7] of the same molecule?
A: inactive

Q: What about the Potency [8] of the same molecule?
A: 30.5 µM (active) and inactive

Q: And the Potency [9]?
A: inactive

Q: What about the outcome [10] of the same molecule?
A: inactive

Q: Which Potency [1] does the source give for Cc1cc2nc3c(=O)[nH]c(=O)nc-3n(C[C@H](O)[C@H](O)[C@H](O)CO)c2cc1C here?
A: inactive

Q: And the Potency [2]?
A: inactive

Q: And the outcome [3]?
A: inactive

Q: And the Potency [4]?
A: inactive

Q: And the Potency [5]?
A: inactive

Q: What about the Potency [6] of the same molecule?
A: inactive

Q: What about the Potency [7] of the same molecule?
A: inactive

Q: And the Potency [8]?
A: inactive

Q: What about the Potency [9] of the same molecule?
A: inactive

Q: What about the outcome [10] of the same molecule?
A: inactive

Q: For CCCc1c(OCCCCc2nn[nH]n2)ccc(C(C)=O)c1O, which Potency [1] is on record?
A: inactive

Q: What about the Potency [2] of the same molecule?
A: inactive

Q: What about the outcome [3] of the same molecule?
A: inactive

Q: And the Potency [4]?
A: inactive

Q: And the Potency [5]?
A: inactive

Q: What about the Potency [6] of the same molecule?
A: inactive

Q: And the Potency [7]?
A: inactive

Q: What about the Potency [8] of the same molecule?
A: inactive

Q: And the Potency [9]?
A: inactive

Q: And the outcome [10]?
A: inactive

Q: With CC1=CC2C3CC(C=C3C)C2C1 (stereo not drawn) as the molecule, how does the Potency [1] read?
A: inactive

Q: And the Potency [2]?
A: inactive

Q: What about the outcome [3] of the same molecule?
A: inactive

Q: What about the Potency [4] of the same molecule?
A: inactive

Q: What about the Potency [5] of the same molecule?
A: inactive

Q: What about the Potency [6] of the same molecule?
A: inactive

Q: And the Potency [7]?
A: inactive

Q: And the Potency [8]?
A: inactive

Q: And the Potency [9]?
A: inactive

Q: What about the outcome [10] of the same molecule?
A: inactive

Q: Which Potency [1] does the source give for COc1ccc(OC)c(C(O)CNC(=O)CN)c1 (stereo not drawn) here?
A: inactive

Q: What about the Potency [2] of the same molecule?
A: inactive

Q: And the outcome [3]?
A: inactive

Q: What about the Potency [4] of the same molecule?
A: inactive

Q: And the Potency [5]?
A: inactive

Q: And the Potency [6]?
A: inactive

Q: What about the Potency [7] of the same molecule?
A: inactive

Q: What about the Potency [8] of the same molecule?
A: inactive

Q: And the Potency [9]?
A: inactive

Q: What about the outcome [10] of the same molecule?
A: inactive

Q: Which Potency [1] does the source give for Cc1cccc(N(C)C(=S)Oc2ccc3ccccc3c2)c1 here?
A: inactive

Q: And the Potency [2]?
A: 15.5 µM (active) and inactive

Q: And the outcome [3]?
A: inactive

Q: And the Potency [4]?
A: inactive

Q: What about the Potency [5] of the same molecule?
A: inactive

Q: And the Potency [6]?
A: inactive

Q: And the Potency [7]?
A: inactive

Q: What about the Potency [8] of the same molecule?
A: inactive

Q: What about the Potency [9] of the same molecule?
A: inactive

Q: What about the outcome [10] of the same molecule?
A: inactive

Q: Which results are given for CCCCC(CC)COP(=O)(OCC(CC)CCCC)OCC(CC)CCCC (stereo not drawn)?
A: Potency [1]: inactive; Potency [2]: inactive; outcome [3]: inactive; Potency [4]: inactive; Potency [5]: inactive; Potency [6]: inactive; Potency [7]: inactive; Potency [8]: inactive; Potency [9]: inactive; outcome [10]: inactive

Q: For CC(=O)CC/C=C(\C)CCC=C(C)C, which Potency [1] is on record?
A: inactive

Q: And the Potency [2]?
A: inactive

Q: What about the outcome [3] of the same molecule?
A: inactive

Q: What about the Potency [4] of the same molecule?
A: inactive

Q: What about the Potency [5] of the same molecule?
A: inactive

Q: What about the Potency [6] of the same molecule?
A: inactive

Q: What about the Potency [7] of the same molecule?
A: inactive

Q: And the Potency [8]?
A: inactive

Q: What about the Potency [9] of the same molecule?
A: inactive

Q: And the outcome [10]?
A: inactive

Q: Which Potency [1] does the source give for Cc1c(C(N)=O)cc([N+](=O)[O-])cc1[N+](=O)[O-] here?
A: inactive

Q: What about the Potency [2] of the same molecule?
A: inactive

Q: And the outcome [3]?
A: inactive

Q: What about the Potency [4] of the same molecule?
A: inactive

Q: What about the Potency [5] of the same molecule?
A: inactive

Q: And the Potency [6]?
A: inactive

Q: What about the Potency [7] of the same molecule?
A: inactive

Q: What about the Potency [8] of the same molecule?
A: inactive

Q: What about the Potency [9] of the same molecule?
A: inactive

Q: And the outcome [10]?
A: inactive

Q: Which results are given for c1cc(-c2ccncc2)ccn1?
A: Potency [1]: inactive; Potency [2]: inactive; outcome [3]: inactive; Potency [4]: inactive; Potency [5]: inactive; Potency [6]: inactive; Potency [7]: inactive; Potency [8]: inactive; Potency [9]: inactive; outcome [10]: inactive

Q: For CC(C)OC(=O)C(C)(C)Oc1ccc(C(=O)c2ccc(Cl)cc2)cc1, which Potency [1] is on record?
A: 13.8 µM (active) and inactive

Q: And the Potency [2]?
A: inactive

Q: And the outcome [3]?
A: inactive

Q: What about the Potency [4] of the same molecule?
A: inactive

Q: And the Potency [5]?
A: inactive

Q: What about the Potency [6] of the same molecule?
A: inactive

Q: What about the Potency [7] of the same molecule?
A: inactive

Q: What about the Potency [8] of the same molecule?
A: 68.6 µM (active)

Q: And the Potency [9]?
A: inactive

Q: What about the outcome [10] of the same molecule?
A: inactive

Q: For Nc1ncn([C@@H]2O[C@H](CO)[C@@H](O)[C@H]2O)c(=O)n1, which Potency [1] is on record?
A: inactive

Q: What about the Potency [2] of the same molecule?
A: inactive

Q: What about the outcome [3] of the same molecule?
A: inactive

Q: And the Potency [4]?
A: inactive

Q: And the Potency [6]?
A: inactive

Q: And the Potency [7]?
A: 3.44 µM (active) and 4.22 µM (active)

Q: And the Potency [8]?
A: 1.72 µM (active) and 3.35 µM (active)

Q: What about the Potency [9] of the same molecule?
A: inactive

Q: What about the outcome [10] of the same molecule?
A: inactive
